# Experimental data as given in PubChem BioAssay (NCI).
# Compounds without any hit were thinned out: in the full panel of roughly 83,000, 20% have a hit.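 The test compound was applied at a single concentration to cells in 96-well plates for 48 hours, and percent growth was recorded.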 A number with no mark means an inactive call. Calls of active or inactive are those of the source.
# Tested on: OVCAR-5 ovarian
# Experiment: NCI-60 one-dose screen, 48 h (100 = growth as untreated, 0 = no growth, -100 = all killed)
# Settings: 10 µM unless noted
# Protocol: Growth inhibition of the OVCAR-5 human tumor cell line is measured as a screen for anti-cancer activity. Cells are grown in 96 well plates and exposed to the test compound for 48 hours. Compounds are tested at a single concentration, which is 10^-5 M for most compounds. The reported endpoint is percent growth (GI% or GIPRCNT), where numbers from 0 - 100% represent growth inhibition, and numbers from -100% - 0 represent cell death. For example, a value of 40 represents 60% growth inhibition. A value of 0 means no net growth occurred over the course of the experiment. A value of -40 indicates 40% of cells at the beginning of the experiment died by the end of the experiment. A value of -100 means all cells are dead at the end of the experiment.
# NCI-60 Human Tumor Cell Lines Screen was performed using the standard one-dose NCI protocol, which is described in more detail at https://dtp.cancer.gov/discovery_development/nci-60/default.htm.
# Compounds with GIPRCNT values below 10 were considered active. Activity score was based on GIPRCNT using the following formula: […]
# Score is 0 for GIPRCNT values of 100 or above, 50 for GIPRCNT values of 0, and 100 for GIPRCNT values of -100.
row,SMILES,growth
1,COc1cccc(N2CCN(c3ncnc4cc[nH]c34)CC2)c1,104%
2,N/C(=N\OC(=O)c1ccccc1)C(C(=O)NOC(=O)c1ccccc1)C1CCCCC1 (stereo not given),92.2%
3,CCCCCCCCCCCCC1CCC(=O)O1 (stereo not given),85.4%
4,COc1ccc([C@H]2c3[nH]c4ccccc4c3C[C@H]3C(=O)N(CCCCCCC(=O)NO)CC(=O)N23)cc1,23.3%
5,N=C(N)c1ccc(NCCNc2ccc(C(=N)N)cc2)cc1,95.1%
6,CS(=O)(=O)c1ccc(C(=O)N/N=C/c2ccc3c(c2)OCO3)cc1,116%
7,S=C(Nc1ccc(Cl)cc1)Nc1ccc(Cl)cc1 (tested in a mixture with another compound),12.5%
8,COc1cccc(-c2cc(-c3cccs3)c(C#N)c(=O)[nH]2)c1,113%
9,O=C(Nc1ccccc1)c1cc2ccccc2s1,81.7%
10,O=C1C=CN2C(=O)CC=CC2[C@@H]1O (stereo not given in full),121%
11,O=C(Nc1ccc(-n2ccc3c(NC(=O)c4ccccc4)nccc32)cc1)c1ccc(N2CCOCC2)c(C(F)(F)F)c1,56.8%
12,O=C(N/N=C/c1ccccc1O)c1ccncc1,71.1%
13,Oc1ccc(-c2nnc3c4[nH]ccc4ncn23)cc1,113%
14,O=C(C(=O)N1CCCC1)c1cn(CCCn2cc(C(=O)C(=O)N3CCCC3)c3cc(Br)ccc32)c2ccc(Br)cc12,94.7%
15,O=C(Nc1cccc(Cl)c1)Nc1ccccc1Cl,115%
16,COc1cc(C2CC(c3ccc(Cl)cc3)=NN2C=O)ccc1Oc1ccnc2cc(Cl)ccc12 (stereo not given),92.7%
17,C=CCN(CC#N)CC=C,102%
18,CC(=O)N1N=C(C2C(=O)N(C)C(=O)N(C)C2=O)CC1c1ccccc1C(=O)O (stereo not given),104%
19,O=C(CSc1nc2c(n1Nc1ccccc1)-c1ccccc1SC2)Nc1nccs1,103%
20,CC(=O)Oc1ccccc1C(=O)Nc1ncc([N+](=O)[O-])s1,63.3%

row,SMILES,growth
1,CC(C)[C@@]12C[C@@H](OC(=O)C3CO3)[C@@](C)(O1)[C@@H]1CC[C@@H](C)[C@H]1[C@@H]2OC(=O)/C=C/c1ccccc1 (stereo not given in full),100%
2,CCOC(=O)C(Cc1ccccc1)n1c(O)c(/C=N/c2ncc(Cc3ccc(Cl)cc3Cl)s2)sc1=S (stereo not given),38.9%
3,Clc1cc(Cl)cc(-c2cnc3nonc3n2)c1,93.7%
4,Cc1cc(-c2ccc(N=Nc3c(S(=O)(=O)O)cc4cc(S(=O)(=O)O)cc(O)c4c3O)c(C)c2)ccc1N=Nc1c(S(=O)(=O)O)cc2cc(S(=O)(=O)O)cc(O)c2c1O,99.4%
5,COc1ccc(-c2cnc(-c3ccncc3-c3cccc(OC)c3)o2)cc1,57.4%
6,CCN1C(=O)N(CC)C2C1N=C(SC)N2/N=C/C=C/c1ccccc1OC (stereo not given),37.2%
7,CCOC(=O)N1C2CCC(C2)N1C(=O)OCC,100%
8,N/C(=N\OC(=O)c1ccccc1)C(Cc1ccccc1)C(=O)NOC(=O)c1ccccc1 (stereo not given),101%
9,CN1C2CCC1/C(=C\c1ccc(Cl)cc1)C(=O)/C2=C/c1ccc(Cl)cc1,102%
10,CSC1=N/C(=C\c2cccc(OCc3ccc(Cl)cc3)c2)C(=O)N1,106%
11,C=C(c1ccc(C(=O)NCCCn2ccnc2)cc1)c1cc2c(cc1C)C(C)(C)CCC2(C)C,33.3%
12,CCCCCCCCCCCCCCCCCC(=O)[O][Sn]([CH2]CCC)([CH2]CCC)[CH2]CCC,-71.1% (active)
13,CCCCn1cnc2c(SCc3ccc([N+](=O)[O-])cc3)nc(N)nc21,91.5%
14,COc1cc(C2CC(c3ccc(Cl)cc3)=NN2C(C)=O)ccc1Oc1ccnc2cc(Cl)ccc12 (stereo not given),81.2%
15,N=C(N)c1ccc(-c2ccc(-c3cccs3)s2)cc1F,-83.6% (active)
16,C#CCO[C@H]1CC[C@H](OCC#C)[C@@H]2[C@H]1[C@H]1C[C@@H]3[C@@]4(C)CCC[C@@](C)(C(=O)OC)[C@@H]4CC[C@@]23C=C1C(C)C,92.1%
17,NNC(=O)CSc1nc2scc(-c3ccccc3)c2c(=O)n1-c1ccccc1,98%
18,COc1cc2c(c(OC)c1O)C(=O)C(OC)C(c1ccc(O)c(O)c1)O2 (stereo not given),42.5%
19,CCCCCCCCOC(=O)C(C)OC(=O)OCCOCCOC(=O)OC(C)C(=O)OCCCCCCCC (stereo not given),81.8%
20,O=C(O)c1cc2cc(OCc3ccccc3)ccc2[nH]1,109%
